Test results published in PubChem BioAssay (NCI).
The panel holds about 83,000 compounds, 20% with a hit somewhere; the sample as a whole holds those more often.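 Values shown are percent growth following 48 h exposure of cells in 96-well plates to a single concentration of compound; below 10 was considered active.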 The source made the active and inactive calls.

These compounds were tested on HCT-116 colon (assay: NCI-60 one-dose screen, 48 h (100 = growth as untreated, 0 = no growth, -100 = all killed)). Conditions: 10 µM unless noted.
In the case of `Cc1ccc2nc(SCn3nnc4ccccc4c3=O)[nH]c2c1`, the growth is reported as 97.1% (inactive).
With `C=CCOc1cccc(/C=C/C(=O)c2sc(Nc3cccnc3)nc2C)c1` the growth was 20.3% (inactive).
With `O=C(Nc1cccc(C(F)(F)F)c1)Nc1ccc(OCc2nnc(-c3ccccc3)o2)c(F)c1` the growth was 14.6% (inactive).
For `COC(=O)c1ccc(C)cc1`, the growth was 101% (inactive).
`COc1ccc(-c2nc(-c3nc4ccc(F)cc4[nH]3)cc3c2[nH]c2ccccc23)cc1` was tested, and the growth was 25.3% (inactive).
`CCCC1OC(c2ccc(C(C)C)cc2)OCC1CC` (stereo unspecified) was tested, and the growth was 93.9% (inactive).
`COc1cc(C2C=C(C)N=C3SC=CN32)cc(OC)c1OC` (stereo unspecified) was tested, and the growth was 101% (inactive).
For `CCCCCCCN(CCCCCCC)C(=N)c1ccc(OC)c2ccccc12`, the growth was -86.7% (active).
`O=[N+]([O-])c1cccc(-c2cc(-c3cc(Br)ccc3O)[nH]n2)c1` was tested, and the growth was 13.5% (inactive).
`COc1ccc(/C=C2\CCCC3=C2NC(C)=NC3c2ccc(OC)c(OC)c2)cc1OC` (stereo unspecified) was tested, and the growth was -95.7% (active).
For `COc1cc(Cn2c(-c3nonc3N)nc3ccccc32)ccc1C`, the growth was 20.3% (inactive).
For `CCn1c(=O)c2c(=O)c3c4c(oc3oc2c2ccccc21)C(=O)c1ccccc1C4=O`, the growth was 34.6% (inactive).
With `COc1ccc(OC)c(NC(=O)c2cc(S(=O)(=O)N3CCc4ccccc43)ccc2OC)c1` the growth was 72.2% (inactive).
In the case of `Clc1cccc(Cl)c1Cn1c(-c2cncs2)nc2ccccc21`, the growth is reported as 78.8% (inactive).
With `O=C(Nc1cccc(Cl)c1)c1cc([N+](=O)[O-])ccc1O` the growth was 45.9% (inactive).
`O=C(O)c1ccc(-n2c(=O)c3ccccc3c3ccccc3c2=O)cc1` was tested, and the growth was 104% (inactive).
